# Bioassay records as filed in PubChem.
# HCV inh = blocks hepatitis C virus; Potency, µM (titrated, usually from 41.8 µM), for the others: at the top dose activity change, negative = inhibition, usual class: inhibitors; AID 651820; Huh7.5.1 HCVcc-Cre infection, luciferase reporter, 44 h; 3.4% of 340,000 active; also: potency is read from the fitted curve at half-maximal effect; % is scaled to controls: 0 for no effect and ±100 for the full control effect
#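 Luciferase read-out (15 sec integration) after a 15 min room-temperature substrate step quantifies HCVcc-Cre infection. Cells, 1,000 per well, had compound added 4 h post-plating, then virus at ~0.5 moi, and were cultured 44 h.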
# Pf growth 48h = P. falciparum growth inhibition at 48 hours (one generation); P. falciparum luciferase growth in erythrocytes, 48 h; Potency, µM (titrated, usually from 28.7 µM), for inactives: top-dose activity change, negative = inhibition, usual class: inhibitors; 5.9% of 310,000 active; AID 504832; also: potency is read from the fitted curve at half-maximal effect; % is scaled to controls: 0 for no effect and ±100 for the full control effect
#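 Compounds are pin-transferred into medium, infected erythrocytes (2% hematocrit, 0.1% parasitemia final) are added, and plates sit one parasite generation at 37 C in 5% CO2. Detection reagent is then added and luminescence measured.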
# Shiga toxin inh = inhibitors of Shiga toxin in Vero cells | Vero cells, Shiga toxin protein synthesis inhibition reporter | inhibition, % at 38.7 µM | 9.2% of 290,000 active; in the data active = inhibition mostly above about 28%, no sharp cut-off; inactive = mostly below about 43%; also: 0% is about no effect
# Pf growth 96h = P. falciparum growth inhibition at 96 hours. Potency, µM (series often up to 28.7 µM), for the others: at the top dose activity change, negative = inhibition, usual class: inhibitors. 6.9% of 320,000 active. AID 504834. P. falciparum luciferase reporter growth, 96 h; also: potency is read from the fitted curve at half-maximal effect; % is scaled to controls: 0 for no effect and ±100 for the full control effect
#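 Two parasite generations (96 h, 37 C, 5% CO2) of compound exposure in infected erythrocytes (0.05% parasitemia, 2% hematocrit). Luciferase-reporter P. falciparum; decreased luminescence indicates inhibited growth, aimed at apicoplast-acting delayed death.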
# HCMV antiviral = human cytomegalovirus inhibition; activity change, negative = inhibition, % at 57.5 µM; AID 1259415; 4.5% of 410,000 active; HFF cells, HCMV-luciferase reporter, 72 h; hits give low values; in the data active = activity change below about -60%; inconclusive = no clear call, values can overlap the other calls; inactive = above about -39%; also: % is scaled to controls: 0 for no effect and ±100 for the full control effect
#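 HFF cells seeded 16 h at 37C, treated with compounds, infected with luciferase-reporter HCMV at MOI 1 PFU/cell; luciferase read at 72 h post infection, normalized to buffer-only and Salinomycin controls.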
# CHX counter = counter-screen for Shiga toxin inhibitors: cycloheximide protein synthesis inhibition. 12% of 300,000 active. max response, %. AID 2314. cell reporter, cycloheximide protein synthesis inhibition counterscreen; in the data active = max response mostly above about 13%, no sharp cut-off; inactive = mostly below about 14%; also: read at 38.3 µM for the half of the compounds with a filed dose; 0% is about no effect
# The depositor's hits bear a star; i = inactive; ? = inconclusive; . = no result shown. This is a sample that favours compounds with a hit; in the whole collection about 21% have one here. Unless noted, calls follow the shape of the dose curve; as a rule, active = well fitted inhibition curve with a large enough effect; inconclusive = small, poorly fitted or top-dose-only effect, or another doubt; inactive = no such curve, though single readings can be large or run the other way.
SMILES,HCV inh,Pf growth 48h,Shiga toxin inh,Pf growth 96h,HCMV antiviral,CHX counter
COc1ccccc1CCNC(=O)C1CCN(c2nnc(-n3cccc3CNc3ccc(C)cc3)s2)CC1,.,.,.,.,48,.
COc1cc(NC(=O)CSc2nc3ncccc3o2)cc(OC)c1,.,.,.,.,5,.
NS(=O)(=O)c1ccc(-c2ccc(C=C3C(=O)c4ccccc4C3=O)o2)cc1,12%,-2%,5,-16%,?,-1
Cn1nnc2cc(C(=O)Nc3ccc4ccccc4c3)ccc21,?,77%,108*,20%,81,36*
CNS(=O)(=O)c1ccc(NC(=O)c2csc(C)c2)cc1,-14%,9%,36*,?,14,23*
O=S(=O)(c1ccc(S(=O)(=O)N(Cc2ccc(F)cc2)C2CCCC2)cc1)N1CCCC1,17%,13µM*,-2,.,-38,-7
Cc1ccc(NC(=O)c2sc3ncnc(N(C)C4CCCCC4)c3c2C)c(C)c1,.,.,.,.,-8,.
Cc1ccc(S(=O)(=O)N(C)C)cc1NC(=O)COc1ccccc1C(=O)Nc1ccccc1,?,12µM*,.,?,-37,.
Cc1nn(-c2ccccc2)c(Cl)c1/C=N/Nc1ccc(Cl)c(C(=O)O)c1,8%,245%,98*,397%,139,87*
COc1ccccc1N(CC(O)COc1ccccc1C)S(=O)(=O)c1ccccc1 (stereo not drawn),15%,?,-7,10µM*,-6,-1
COc1ccc(N(Cc2cccs2)C(=O)c2ccc(OC)c(Cl)c2)cc1,.,.,.,.,-91*,.
CCC(NC(=S)NC1CCCCC1)c1ccc(C)cc1 (stereo not drawn),.,?,-3,7.4µM*,.,-2
Clc1ccc(-c2csc(=Nc3cccnc3)n2CCCn2ccnc2)cc1Cl,11µM*,12µM*,-13,4.7µM*,-94*,-7
C/C(=N\NC(=O)c1nnn(-c2nonc2N)c1CN1CCCCCC1)c1ccc(Br)cc1,-5%,16%,-6,?,-9,-5
Cc1ccsc1C(=O)Nc1cc(C(C)(C)C)nn1-c1ccccc1,?,?,-27,.,-110*,-2
Nn1c(SCC(=O)Nc2ccc3c(c2)OCO3)nnc1-c1cccc(Cl)c1,3%,18%,12,48%,3,7
CCCOP(=O)(c1ccc(N(C)C)cc1)C(O)c1ccccc1OC (stereo not drawn),13%,1%,17,8%,24,-4
O=C(NCC1COCCO1)c1cc(COc2ccc(F)cc2F)on1 (stereo not drawn),18%,16%,20,-7%,.,10
Cc1ccc(Cc2c(C3CCCCC3)nc3c(C)cc(Br)cn23)cc1,.,.,.,.,-1,.
CC(=O)Nc1ccc(NS(=O)(=O)c2c(C)nc3sccn3c2=O)cc1,.,.,.,.,17,.
Cc1nn(-c2ccccc2)c2nc(-c3cccs3)cc(C(=O)NN)c12,?,-17%,9,?,?,-5
COc1ccc(CNC(=O)c2cc3c(s2)-c2c(C)cccc2OC3)cc1,.,.,.,.,-8,.
O=C(Oc1ccc(OC(=O)N2CCOCC2)cc1)c1ccccc1,4%,2%,14,2%,12,12*
O=C(Nc1ccc(S(=O)(=O)N2CCCCC2)cc1)c1ccc(Cl)nc1,?,.,.,.,-75*,.
O=C1NC(=O)N(Cc2ccccc2)CC1Br (stereo not drawn),5%,.,.,.,0,.
SMILES,HCV inh,Pf growth 48h,Shiga toxin inh,Pf growth 96h,HCMV antiviral,CHX counter
Cc1cc(C)c(NC(=O)Cn2c(=O)n(CC(=O)NCCc3ccccc3)c(=O)c3ccccc32)c(C)c1,.,.,.,.,2,.
Cn1cccc1-c1nc2ccc([N+](=O)[O-])cc2[nH]1,-19%,93%,40*,171%,115,33*
COc1ccc(C(=O)Nc2ccc(Cl)cc2F)cc1S(=O)(=O)N1CCCC1,?,12µM*,.,9.3µM*,?,.
CC(=O)c1sc2nc(-c3ccco3)ccc2c1N,-3%,172%,76*,267%,7,32*
C=C1C=CS(=O)(=O)N(C(CC(C)C)C(=O)OC)C1 (stereo not drawn),.,.,-7,.,.,11
COC(=O)c1ccc2c(c1)NC(=O)C(N1CCOCC1)S2 (stereo not drawn),-17%,7%,-16,80%,51,-3
C=C(C)C1CC=C(C)/C(=N/NC(=O)c2cccs2)C1 (stereo not drawn),3%,90%,77*,85%,?,22*
O=C(N/N=C/c1ccco1)Nc1ccccc1,-3%,195%,102*,-13%,123,29*
O=C(COc1ccc(Br)cc1Cl)NC(=S)N1CCc2ccccc21,8%,40%,50*,?,10,35*
CCN(Cc1ccncc1)Cc1cn[nH]c1-c1cc(OC)c(OC)c(OC)c1,6%,?,-13,9.3µM*,34,-2
O=C(c1noc2c1CCc1ccccc1-2)N1CCCc2ccccc21,?,3.3µM*,19,.,38,21*
C/C(N)=C(/C#N)C(=O)CN1C(=O)NC(Cc2c[nH]c3ccccc23)C1=O (stereo not drawn),13%,.,17,23%,-37,13
CCOC(=O)N1CCN(C(=O)c2cc(-c3ccc(OCC)cc3)nc3ccccc23)CC1,?,27%,66*,3.7µM*,120,37*
COc1cccc(CN(C(=O)c2ccccc2Br)C2CCS(=O)(=O)C2)c1 (stereo not drawn),9%,-12%,-7,?,15,-7
FC(F)(F)c1ccc(-n2cnc3ccccc32)nc1,5%,16%,46*,-24%,1,33*
CCOC(=O)CC1(C)c2nc(NC(C)=O)sc2Cc2sc(NC(C)=O)nc21,.,.,.,.,-97*,.
COc1ccc(-c2cccc(NS(=O)(=O)c3cccs3)c2)nn1,.,.,.,.,24,.
CC1Sc2ccc(S(=O)(=O)CCC(=O)N3CCN(c4ccccc4F)CC3)cc2NC1=O (stereo not drawn),?,?,16,-26%,-70*,-1
COc1ccc(CN(C)CC2CCCN(CCc3ccc(F)cc3)C2)c(OC)c1OC (stereo not drawn),?,?,-8,16%,11,1
Cc1ccc(NC(=O)c2ccn(C)n2)c(Br)c1,?,423%,163*,5%,93,81*
CCOC(=O)Cn1c(=O)oc2cc(S(=O)(=O)Nc3cc(OCC)ccc3OCC)ccc21,18%,?,10,1.5µM*,58,-3
Cc1ccc(S(=O)(=O)N2CCCc3cc(NS(=O)(=O)c4cc(F)ccc4F)ccc32)cc1,.,.,.,.,-21,.
